Among the data in PubChem BioAssay are composite z-score values, retold here.

A short description of the assay: small molecules captured by biotinylated probe aFSTL3 – biochemical, small-molecule microarray, fluorescence 635/667, stem cell growth factor project, primary screen (AID 1064).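 Also: measures binding of the biotinylated anti-FSTL3 antibody to printed compounds.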 The settings on record: higher = more signal.
Compound `CCOC(=O)C=Cc1cc(F)ccc1O` gave a composite z-score of 0.0251.

The compound `[N-]=[N+]=Nc1ccccc1[C@@H]1OC(c2ccc(OCCCO)cc2)=N[C@]1(Cc1ccccc1)C(=O)NCc1ccccc1` returned a composite z-score of 0.97.

In turn, `Cc1ccccc1C(O)C1C=CC2C(=O)NC(=O)C2N1Nc1ccc(Cl)cc1Cl` (stereo not given) displayed a composite z-score of 0.51.

In turn, `COc1ccc([Si](C)(C)[C@H]2[C@H](CCO)O[C@@]3(C(=O)N(Cc4ccccc4)c4ccc(N5CCOC5=O)cc43)[C@@H]2C)cc1` returned a composite z-score of -0.226.

Compound `COCC1C2CC[C@H]3C(OCc4ccc(OC)cc4)OC[C@]4(C)[C@H]3C2=C(CN4C(=O)OC(C)(C)C)[C@H](C)C1COC` (stereo not given in full) registered a composite z-score of -0.163.

In the case of `COCCOC(=O)N1C(=O)[C@@]2(c3cc(C#CC4(O)CCCCCC4)ccc31)[C@H](C(=O)N1CCN(c3ncccn3)CC1)[C@H]1C(=O)O[C@H](c3ccccc3)[C@H](c3ccccc3)N1[C@@H]2c1ccccc1OCCO`, the composite z-score is -0.215.

The compound `COc1ccc(C(=O)Nc2cccc(CN3C(=O)[C@@]4(O[C@@H](CC(=O)N(CCO)Cc5ccccc5)[C@H]([Si](C)(C)c5ccc(OC)cc5)[C@H]4C)c4ccccc43)c2)cc1` yielded a composite z-score of -0.117.

For `COCCOC(=O)N1C(=O)[C@@]2(c3cc(C#CCNC(N)=O)ccc31)[C@H](c1ccc(O)cc1)N1[C@H](c3ccccc3)[C@H](c3ccccc3)OC(=O)[C@H]1[C@@H]2C(N)=O`, the composite z-score was determined as 0.161.

In turn, `O=C1C2C=CC(C(O)c3cccc(O)c3)N(Nc3ccccc3)C2C(=O)N1c1ccccc1` (stereo not given) displayed a composite z-score of -0.0667.

In turn, `COc1ccc([Si](C)(C)[C@@H]2[C@@H](CC(=O)N3Cc4ccccc4C[C@H]3CO)O[C@]3(C(=O)N(c4ccccc4)c4ccccc43)[C@H]2C)cc1` came in with a composite z-score of 0.485.

As to `COc1ccc(C(O)C2C=CC3C(=O)N(c4ccccc4)C(=O)C3N2Nc2ccccc2F)cc1` (stereo not given), the composite z-score is 0.109.

Turning to `COCCOC(=O)N1C(=O)[C@@]2(c3cc(C#CCC(C(=O)OC)C(=O)OC)ccc31)[C@H](c1ccc(O)cc1)N1[C@H](c3ccccc3)[C@H](c3ccccc3)OC(=O)[C@H]1[C@@H]2C(=O)NC[C@H](O)c1ccccc1`, the composite z-score was -0.32.

`COCC(=C=CC[C@H](O)c1cccc(OCCO)c1)C[C@H](O)COCc1ccccc1` came in with a composite z-score of 0.0102.

For the compound `C=C(C)[C@@H]1CC=C(C(O)C2C=CC3C(=O)N(c4ccccc4)C(=O)C3N2Nc2ccc(C#N)cc2)CC1` (stereo not given in full), the composite z-score is -0.266.

`COc1ccc(NC(=O)O[C@H]2[C@@H]3OC(=O)[C@H](Cc4cccc(Br)c4)C/C=C/C[C@@H](Cc4cccc(Br)c4)C(=O)O[C@H]3[C@@H](OC)O[C@@H]2CO)cc1` came in with a composite z-score of 0.0355.

With `C=C(/C(=C/C[C@H](OC(=O)c1ccncc1)c1cccc(OCCO)c1)c1cnc2ccccc2c1)C(C)C`, the composite z-score was 0.0581.

`CS(=O)(=O)CCOC(=O)C1=CC(CCCO)=CC(C2CC2)N(Cc2cccc(OC(F)(F)F)c2)C=C1C(=O)OCCS(C)(=O)=O` (stereo not given) gave a composite z-score of -0.527.

As for `NC(=O)[C@H]1[C@@H]2C(=O)O[C@@H](c3ccccc3)[C@@H](c3ccccc3)N2[C@@H](c2ccc(O)cc2)[C@]12C(=O)Nc1ccc(C#CC3=CCCCC3)cc12`, the composite z-score was determined as 0.124.

With `[N-]=[N+]=NCc1ccccc1[C@@H]1OC(c2ccc(OCCCO)cc2)=N[C@]1(Cc1ccccc1)C(=O)NCCN1CCOCC1`, the composite z-score stood at 0.32.

In the case of `COc1cc(C(O)C2C=CC3C(=O)N(Cc4ccccc4)C(=O)C3N2n2cnnc2)cc(OC)c1OC` (stereo not given), the composite z-score is -0.246.

For the compound `C=CCN1C(=O)[C@@]2(O[C@@H](CCO)[C@H]([Si](C)(C)c3ccc(OC)cc3)[C@H]2C)c2cc(N3CCOC3=O)ccc21`, the composite z-score is -0.0204.

Compound `CC(C)[C@H]1NC(=O)[C@@]23C(=O)N[C@@H](Cc4ccccc4)C2[C@H](C)[C@@]2(C)O[C@H]2C3/C=C/C/C=C\CNC(=O)[C@H](Cc2ccccc2)NC1=O` (stereo not given in full) returned a composite z-score of -0.264.

In turn, `O=C1C2C=CC(C(O)c3ccco3)N(Nc3ccccc3)C2C(=O)N1c1ccccc1` (stereo not given) gave a composite z-score of 0.76.

`CC(C)C[C@@H]1NC(=O)[C@@]23C(=O)N[C@@H](Cc4ccccc4)C2[C@H](C)[C@@]2(C)O[C@H]2C3/C=C/C/C=C\CNC(=O)[C@@H](C)NC1=O` (stereo not given in full) yielded a composite z-score of -0.296.

In the case of `CCN(CC)c1ccc(N2CC=CC34O[C@@H]5/C=C\CCC(C)OC(=O)C5[C@H]3C(=O)N(C(C)CO)[C@@H]4C2=O)cc1` (stereo not given in full), the composite z-score was -0.0462.

Compound `CO[C@H]1O[C@H](CO)[C@@H](OC(=O)c2ccc(Br)cc2)[C@@H]2OC(=O)[C@H](Cc3ccccc3)C/C=C/C[C@@H](Cc3ccccc3)C(=O)O[C@@H]12` came in with a composite z-score of -0.287.

As for `CC(C)C(CO)N1C(=O)[C@@H]2[C@H]3C(=O)OCC=C[C@H]3OC23C=CCN(C(C)(C)C)C(=O)[C@@H]13` (stereo not given in full), the composite z-score was -0.0718.

Turning to `[N-]=[N+]=Nc1ccccc1C[C@]1(C(=O)O)N=C(c2ccc(OCCCO)cc2)O[C@H]1c1ccccc1N=[N+]=[N-]`, the composite z-score stood at 0.951.

In turn, `C=C(/C(=C/C[C@@H](OC(=O)c1ccncc1)c1cccc(OCCO)c1)c1cnc2ccccc2c1)C(C)C` yielded a composite z-score of 0.21.

Take `CCCNC(=O)[C@@]1(Sc2ccc(C)cc2)CC(=O)N(C(C)C)[C@@H]1c1ccc(CO)cc1I`: the composite z-score was determined as 1.2.

For `C=CCNC(=O)[C@@H]1[C@H]2C(=O)O[C@H](c3ccccc3)[C@H](c3ccccc3)N2[C@H](c2ccc(OCCO)cc2)[C@@]12C(=O)N(C(=O)OCCOC)c1ccc(C#CCCO)cc12`, the composite z-score was -0.209.

`CCCCCCCCCCC(O)C1C=CC2C(=O)N(c3ccccc3)C(=O)C2N1Nc1ccccc1F` (stereo not given) had a composite z-score of 0.51.

For the compound `COC(=O)C1N=C(c2ccc(OCCCO)cc2)N(c2ccccc2)O1` (stereo not given), the composite z-score worked out at 0.397.

Take `COC(=O)[C@@]1(Cc2ccc(F)cc2)[C@H]2c3cc(C(=O)N4CCCC4)n(C)c3C[C@H]2CN1C(=O)c1ccccc1`: the composite z-score amounted to 1.18.

In turn, `O=C1C2C=CC(C(O)C=Cc3ccc([N+](=O)[O-])cc3)N(Nc3ccccc3)C2C(=O)N1c1ccccc1` (stereo not given) came in with a composite z-score of -0.134.
